ALDH1A1 block – blocks purified human ALDH1A1 activity. P00352. Purified ALDH1A1, NADH fluorescence, propionaldehyde substrate. Potency, µM (series often up to 75.3 µM), without a hit: at the top dose activity, negative = inhibition, hits mostly inhibitors. hit rate 7.3% among 220,000;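 further: potency means the concentration at half of the fitted maximal effect; plate controls were no enzyme wells and a reference inhibitor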
CBFb-RUNX1 inh – inhibitors of human CBF-beta and RUNX1 interaction; Q01196+Q13951; AlphaScreen CBFb-His/RUNX1-biotin binding, biochemical; Potency, µM (series often up to 59.8 µM), without a hit: at the highest dose activity, negative = inhibition, usual class: inhibitors; 230,000 tested, under 10 active; AID 1477; active means well fitted curve in the direction sought with a large enough effect; inconclusive means small, poorly fitted or top-dose-only effect, or another doubt; inactive means no such curve, though single readings can be large; an effect the other way counts as inactive or inconclusive; further: % of control where 0% means no effect
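Bead-based AlphaScreen assay; binding partners His-tagged CBF-beta and biotinylated RUNX1 at 30 nM each. Compound exposure 15 min after a 20-min protein preincubation; bead step 90 min; all steps at room temperature.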
HTT cytoprotect – cytoprotection in Huntington HTT-Q103 PC12 cell model; Potency, µM (doses to about 56.4 µM), for the others: cytoprotection (ATP increase), most hits filed as activators; PC12 HTT-Q103 induced, cytoprotection, ATP luminescence, 40 h; hit rate 0.14% among 230,000; active means well fitted curve in the direction sought with a large enough effect; inconclusive means small, poorly fitted or top-dose-only effect, or another doubt; inactive means no such curve, though single readings can be large; an effect the other way counts as inactive or inconclusive; further: potency means the concentration at half of the fitted maximal effect; % of control where 0% means no effect; nearly all actives have a fitted effect of over 45% in size
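Readout: ATPlite luminescence (ATP level). Model: stable PC12, inducible Htt exon1 Q103-GFP. Inducer: tebufenozide, 100 nM final. Compounds: dose series. No G418 in medium.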
HPGD inh – HPGD (human) dehydrogenase inhibition | P15428 | purified HPGD, NADH fluorescence kinetic, PGE2 substrate | Potency, µM, inactives show top-dose activity change, negative = inhibition, usual class: inhibitors | hit rate 4.3% among 150,000 | AID 894; further: potency means the concentration at half of the fitted maximal effect; on the % scale 0 is the no-effect control and ±100 the full control effect
Target sequence (P15428 whole entry, looked up): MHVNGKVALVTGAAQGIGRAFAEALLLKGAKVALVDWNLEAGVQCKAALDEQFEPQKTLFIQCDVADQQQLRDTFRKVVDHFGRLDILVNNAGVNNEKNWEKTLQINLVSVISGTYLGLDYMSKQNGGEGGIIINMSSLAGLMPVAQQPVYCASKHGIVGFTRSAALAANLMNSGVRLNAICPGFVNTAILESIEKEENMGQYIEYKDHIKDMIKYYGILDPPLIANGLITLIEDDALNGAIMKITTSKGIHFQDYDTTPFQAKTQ
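20 nM HPGD preincubated 15 min at room temperature with compound in 50 mM Tris-HCl pH 8, 0.01% Tween 20. Started with 1 mM NAD+ and 30 uM prostaglandin E2; NADH fluorescence (360/450 nm) read 5 times over 30-s intervals, last minus first.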
KDM4E inh – JMJD2E (human) inhibition; JMJD2E catalytic domain, FDH-coupled NADH fluorescence (FDH is formaldehyde dehydrogenase); Potency, µM (titrated, usually from 57.1 µM), for inactives: at the top dose activity change, negative = inhibition, usual class: inhibitors; hit rate 1.6% among 230,000;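 further: potency means the concentration at half of the fitted maximal effect; 0% = wells with enzyme and -100% = buffer wells without enzyme; nearly all actives have a fitted effect of over 50% in size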
Target sequence (B2RXH2 1-337 limits assumed): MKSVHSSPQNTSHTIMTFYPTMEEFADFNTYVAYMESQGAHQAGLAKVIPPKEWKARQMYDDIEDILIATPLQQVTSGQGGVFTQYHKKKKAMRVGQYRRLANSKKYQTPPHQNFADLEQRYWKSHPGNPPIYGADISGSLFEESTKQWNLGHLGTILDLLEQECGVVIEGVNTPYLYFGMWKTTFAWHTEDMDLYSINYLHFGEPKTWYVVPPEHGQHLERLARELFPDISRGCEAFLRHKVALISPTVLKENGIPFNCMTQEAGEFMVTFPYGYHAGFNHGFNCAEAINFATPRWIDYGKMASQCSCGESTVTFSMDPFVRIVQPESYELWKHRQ
HTT aggregate – inhibitors of mutant huntingtin aggregate formation in PC12 cells | Potency, µM (doses to about 46.1 µM), without a hit: at the highest dose activity change, negative = inhibition, usual class: inhibitors | PC12 HttQ103-GFP aggregates, Acumen cytometry, 40 h | hit rate 1.1% among 220,000; active means well fitted curve in the direction sought with a large enough effect; inconclusive means small, poorly fitted or top-dose-only effect, or another doubt; inactive means no such curve, though single readings can be large; an effect the other way counts as inactive or inconclusive; further: potency means the concentration at half of the fitted maximal effect; on the % scale 0 is the no-effect control and ±100 the full control effect; nearly all actives have a fitted effect of over 60% in size
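Using laser scanning cytometry, GFP-positive aggregates were counted after lysis of PC12 cells induced with 100 nM tebufenozide to express HTT exon 1 Q103–GFP. Compounds were tested in titration.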
An asterisk follows results filed as active; ! = repeats disagree; [ ] = another dose, or the depositor's remark. The list is not random: actives were taken first. Their share in the collection is about 9.8%. Unless noted, the call rests on the fitted dose curve; in most records, active means well fitted inhibition curve with a large enough effect (not every such curve was filed as active); inconclusive means small, poorly fitted or top-dose-only effect, or another doubt; inactive means no such curve, though single readings can be large or run the other way.

Results for CN1C(=O)C(=Cc2ccccc2OCc2ccc(C(=O)O)cc2)C(=O)N(C)C1=O ?
ALDH1A1 block: 6.0%; CBFb-RUNX1 inh: -6.6%; HTT cytoprotect: -15.9%; KDM4E inh: inconclusive; HTT aggregate: 1.9%

What do the screens show for `C[C@@]12CCC3c4ccc(OS(=O)(=O)O)cc4CCC3C1CCC2O` (some centres not stated)?
ALDH1A1 block: 8.7%; HPGD inh: -11.2%; KDM4E inh: 188.2%

What do the screens show for `CCBr`?
ALDH1A1 block: inconclusive; CBFb-RUNX1 inh: 10.9%[21.7 µM]; HTT cytoprotect: -28.5%; HPGD inh: 0.8%

Results for Cc1ccccc1-c1cncnc1NCCc1cnc[nH]1 ?
ALDH1A1 block: 0.1%; HTT cytoprotect: 28.2%; HPGD inh: -3.2%; KDM4E inh: -4.3%

What do the screens show for `Oc1cc(Cl)ccc1Oc1ccc(Cl)cc1Cl`?
ALDH1A1 block: 1.4%; CBFb-RUNX1 inh: 24.0%; HTT cytoprotect: 7.08µM*; HPGD inh: 7.94µM*

How did Cc1cc(NC(=O)CCl)on1 do in these assays?
ALDH1A1 block: 3.55µM*; CBFb-RUNX1 inh: -1.0%; HTT cytoprotect: -11.3%; KDM4E inh: -4.2%; HTT aggregate: -8.0%

Results for CCC1(C)CC(C(N)=S)CCO1 (configuration not stated) ?
CBFb-RUNX1 inh: -4.8%; HTT cytoprotect: 20.8%[10 µM]; KDM4E inh: inconclusive; HTT aggregate: -20.9%[9.22 µM]

How did CN(CCc1ccc(Cl)c(Cl)c1)[C@@H]1CCCC[C@@H]1N1CCCC1 do in these assays?
ALDH1A1 block: 3.55µM*; CBFb-RUNX1 inh: 15.5%; HTT cytoprotect: -79.6%

How did CN1C(=O)C(=Cc2ccccc2OCc2ccccc2Cl)C(=O)N(C)C1=O do in these assays?
ALDH1A1 block: 2.82µM*; CBFb-RUNX1 inh: 1.9%; HTT cytoprotect: 0.0%[1.9 µM]; HPGD inh: 15.8µM*; KDM4E inh: inconclusive; HTT aggregate: -5.3%

What do the screens show for `COc1ccc(Cn2c(O)c(/C=N/NC(=O)c3ccncc3)c(=O)[nH]c2=O)cc1`?
CBFb-RUNX1 inh: inconclusive; HTT cytoprotect: 12.4%[10 µM]; KDM4E inh: 7.94µM*; HTT aggregate: -0.3%[9.22 µM]

Results for COc1ccccc1N1CCN(Cc2ccccc2Cl)CC1 ?
ALDH1A1 block: -1.9%; CBFb-RUNX1 inh: -0.8%; HTT cytoprotect: -14.3%; HPGD inh: -2.1%; KDM4E inh: -23.4%; HTT aggregate: 21.4%[9.22 µM]

How did O=C(CNC(=O)c1ccccc1)Nc1ccc(Br)cc1C(=O)c1ccccc1 do in these assays?
ALDH1A1 block: -5.5%; CBFb-RUNX1 inh: 7.5%; HTT cytoprotect: 2.9%[10 µM]; HPGD inh: -14.3%; KDM4E inh: -4.2%; HTT aggregate: inconclusive

What do the screens show for `COc1ccccc1N1C(=O)NC(=O)/C(=C\c2cnn(-c3ccccc3)c2)C1=O`?
ALDH1A1 block: 8.91µM*; CBFb-RUNX1 inh: -3.5%; KDM4E inh: -16.9%; HTT aggregate: -1.0%

What do the screens show for `Fc1ccc2c(c1)nnn2C1CCN(Cc2c(Cl)cccc2Cl)CC1`?
ALDH1A1 block: 6.5%; CBFb-RUNX1 inh: 4.0%; HTT cytoprotect: 43.2%[10 µM]; HPGD inh: -1.7%; KDM4E inh: -1.6%; HTT aggregate: -31.3%

How did CCCCCn1c(SCCCC)nc2c1c(=O)[nH]c(=O)n2C do in these assays?
ALDH1A1 block: 20µM*; CBFb-RUNX1 inh: 1.9%; HTT cytoprotect: -7.8%[10 µM]; HPGD inh: 14.1µM*; KDM4E inh: -6.1%; HTT aggregate: -13.5%

How did CC(C)C[C@H](NC(=O)[C@H](CC(C)C)NC(=O)[C@H](Cc1ccccc1)NC(=O)[C@@H](N)Cc1ccc(O)cc1)C(=O)N[C@@H](CCCN=C(N)N)C(=O)N[C@@H](CC(N)=O)C(=O)N1CCC[C@H]1C(=O)O do in these assays?
CBFb-RUNX1 inh: 6.0%

What do the screens show for `c1ccc([Se]c2c(-c3ccccc3)[se]c3ccccc23)cc1`?
ALDH1A1 block: 9.1%; CBFb-RUNX1 inh: inconclusive; HTT cytoprotect: -43.4%; HPGD inh: -4.1%

What do the screens show for `Oc1c(Br)cc(Br)cc1Oc1ccc(Br)cc1Br`?
ALDH1A1 block: -0.5%; CBFb-RUNX1 inh: inconclusive; HPGD inh: 7.08µM*; KDM4E inh: 11.2%; HTT aggregate: 12.6µM*

Results for CCOP(=S)(OCC)SCCSCC ?
ALDH1A1 block: 14.1µM*; CBFb-RUNX1 inh: 5.6%[21.7 µM]; HTT cytoprotect: -10.6%; HPGD inh: -11.1%

How did Cc1ccc(N2C(=O)NC(=O)/C(=C\c3ccsc3)C2=O)cc1C do in these assays?
ALDH1A1 block: -6.9%; CBFb-RUNX1 inh: -17.6%; HTT cytoprotect: 13.7%[10 µM]; HPGD inh: 31.6µM*; KDM4E inh: -9.3%; HTT aggregate: -11.0%

Results for c1ccc(C2(c3ccccc3)CC2C2=NCCN2)cc1 (configuration not stated) ?
HTT cytoprotect: -11.7%; HTT aggregate: 4.0%

Results for Cc1cc(C)cc(N2C(=O)NC(=O)/C(=C\c3cccn3-c3ccccc3)C2=O)c1 ?
ALDH1A1 block: -7.5%; CBFb-RUNX1 inh: -16.1%; HTT cytoprotect: -3.4%[10 µM]; HPGD inh: 7.08µM*; KDM4E inh: 6.2%; HTT aggregate: 28.2µM*

What do the screens show for `C[C@@]12C=CC(=O)C=C1CCC1C2CC[C@]2(C)C(=O)CCC12` (some centres not stated)?
ALDH1A1 block: 3.0%; HPGD inh: -0.7%; KDM4E inh: 1.5%

Results for Cc1cc(C)cc(N2C(=O)NC(=O)/C(=C\c3cccn3-c3ccc(Cl)cc3)C2=O)c1 ?
ALDH1A1 block: inconclusive; CBFb-RUNX1 inh: 23.9%; HTT cytoprotect: -12.5%; HPGD inh: inconclusive; KDM4E inh: 3.5%; HTT aggregate: -16.7%

How did CC[C@H](CO)NC(=O)[C@@H]1C=C2c3cccc4[nH]cc(c34)C[C@@H]2N(C)C1 do in these assays?
HTT cytoprotect: -0.5%[1.9 µM]

What do the screens show for `CC[C@H](CO)NC(=O)[C@H]1C=C2c3cccc4[nH]cc(c34)C[C@H]2N(C)C1`?
HTT cytoprotect: -3.3%

What do the screens show for `c1ccc(-c2ccc(C(c3ccccc3)n3ccnc3)cc2)cc1` (configuration not stated)?
ALDH1A1 block: 22.4µM*; CBFb-RUNX1 inh: inconclusive; HTT cytoprotect: -62.7%; HPGD inh: inconclusive; KDM4E inh: 5.1%; HTT aggregate: -9.3%

How did O=C(/C=C/c1ccccc1)NC(NC(=S)Nc1cccc2cccnc12)C(Cl)(Cl)Cl (configuration not stated) do in these assays?
ALDH1A1 block: 3.0%; CBFb-RUNX1 inh: -4.1%; HPGD inh: inconclusive
